# According to PubChem BioAssay (NCATS):
# Values joined by “and” are separate entries in the source; they are usually repeats but may differ in a detail not shown here. Equal values may be shown once. Unmarked numbers belong to inactive results. Results filed as inconclusive are left out. Active and inactive are the calls of the source. Unless noted, calls come from the whole dose curve; as a rule, active = well fitted curve in the direction sought with a large enough effect; inconclusive = small, poorly fitted or top-dose-only effect, or another doubt; inactive = no such curve, though single readings can be large; an effect the other way counts as inactive or inconclusive.
# How the values were obtained:
# [1] = target: Arylsulfatase A (Homo sapiens) (UniProt P15289); assay: qHTS screen for enhancers of Arylsulfatase A (ASA1): LOPAC Validation Assay (AID 720538); details: ASA enzyme activity, LOPAC qHTS enhancer assay; series mostly up to 57.5 µM; note: 0% is about no effect
# Chain of Arylsulfatase A (Homo sapiens) (P15289 whole entry, looked up): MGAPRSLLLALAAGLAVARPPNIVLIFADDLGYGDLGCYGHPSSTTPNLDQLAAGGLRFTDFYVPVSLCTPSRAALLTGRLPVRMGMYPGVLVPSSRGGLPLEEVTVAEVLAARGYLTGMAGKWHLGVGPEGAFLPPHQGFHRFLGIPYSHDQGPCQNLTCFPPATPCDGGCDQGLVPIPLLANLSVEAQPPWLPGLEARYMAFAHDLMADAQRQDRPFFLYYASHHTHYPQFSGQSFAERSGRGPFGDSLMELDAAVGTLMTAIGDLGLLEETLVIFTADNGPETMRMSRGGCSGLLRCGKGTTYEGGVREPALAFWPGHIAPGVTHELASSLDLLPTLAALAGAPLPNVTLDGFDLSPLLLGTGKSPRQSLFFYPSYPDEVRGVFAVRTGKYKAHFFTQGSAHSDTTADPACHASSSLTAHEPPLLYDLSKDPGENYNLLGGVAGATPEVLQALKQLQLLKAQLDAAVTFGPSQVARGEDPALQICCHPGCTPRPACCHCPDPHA
# Summary of the method: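 First, ASA-I179S fibroblasts from an MLD patient adhered for 6 hrs. Next, compounds were added for 48h. Then pNCS substrate (0.5mM final) with lysis buffer reacted 14h at room temperature before NaOH stop and fluorescence measurement.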
# [2] = target: Peroxisome proliferator-activated receptor alpha (Homo sapiens) (UniProt Q07869); assay: qHTS assay for small molecule agonists of the peroxisome proliferator-activated receptor alpha (PPARalpha) signaling pathway (AID 651778); details: PathHunter PPARalpha complementation, chemiluminescence, 6 h; max response: active compounds read high; note: % of control where 0% means no effect
# Chain of Peroxisome proliferator-activated receptor alpha (Homo sapiens) (Q07869 whole entry, looked up): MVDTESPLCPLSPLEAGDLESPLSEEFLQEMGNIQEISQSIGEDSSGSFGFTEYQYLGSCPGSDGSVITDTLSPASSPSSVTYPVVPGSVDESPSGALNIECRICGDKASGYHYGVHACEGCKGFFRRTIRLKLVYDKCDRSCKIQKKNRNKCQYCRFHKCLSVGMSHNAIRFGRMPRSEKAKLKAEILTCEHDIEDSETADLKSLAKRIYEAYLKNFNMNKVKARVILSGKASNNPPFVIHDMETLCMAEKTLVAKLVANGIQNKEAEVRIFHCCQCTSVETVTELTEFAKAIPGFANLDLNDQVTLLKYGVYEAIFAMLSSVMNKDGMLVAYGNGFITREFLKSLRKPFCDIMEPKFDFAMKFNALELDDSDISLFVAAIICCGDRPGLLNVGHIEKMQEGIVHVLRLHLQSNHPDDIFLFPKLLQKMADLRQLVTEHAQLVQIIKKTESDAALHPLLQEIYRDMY
# Summary of the method: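 Cells plated at 2,000/well and held overnight at 37 C, 5% CO2, then compound added by pin tool for 6 hr; after PathHunter detection reagent and 60 min at room temperature, chemiluminescence from enzyme complementation was read.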
# [3] = qHTS assay for small molecule agonists of the antioxidant response element (ARE) signaling pathway measured by Nrf2-dependant transcriptional activity (AID 720636; active = well fitted curve in the direction sought with a large enough effect in the repeat runs; an effect the other way counts as inactive or inconclusive; note: % of control where 0% means no effect); details: ARE-luc HepG2, Nrf2 luciferase reporter, 16 h; series mostly up to 92.4 µM
# Summary of the method: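 ARE-luc HepG2 cells carrying an Nrf2-responsive luciferase reporter, in medium with 1% dialyzed FBS, exposed to compound for 16 hr at 37 C, 5% CO2. Luminescence read 30 min after ONE-Glo addition.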
# [4] = qHTS assay for small molecule agonists of the antioxidant response element (ARE) signaling pathway measured by Nrf2-dependant transcriptional activity - cell viability counter screen (AID 720653; active = well fitted curve in the direction sought with a large enough effect in the repeat runs; an effect the other way counts as inactive or inconclusive; note: % is set by controls: 0 for no effect and ±100 for the full control effect); details: ARE-bla HepG2 viability, CellTiter-Glo ATP luminescence, 16 h; active compounds read low
# Summary of the method: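 ARE-bla HepG2 cells (2,000/well) rested 5 hrs at 37C/5% CO2, then exposed to compounds in DMSO for 16 hrs. Viability was read in the same wells as intracellular ATP by luminescence, 30 min at room temperature after reagent addition.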
# [5] = qHTS Assay for Identifying Gametocytocidal Compounds (AID 743244); note: potency is the fitted concentration of half-maximal effect;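 for max response: % is set by controls: 0 for no effect and ±100 for the full control effect; actives lower the fluorescent signal which means gametocytes are killed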; details: P. falciparum 3D7 stage III-V gametocytes, alamarBlue, 72 h; max response: active compounds read low
# Summary of the method: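 Using 20,000 stage III–V 3D7 gametocytes per well, compounds were incubated 72 h under 37 °C/5% CO2. Viability was then assessed by 24 h alamarBlue reduction, measured fluorometrically at 525/598 nm.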
# [6] = qHTS assay for cell viability of HEK293 cells (AID 743288); details: ATP luminescence (CellTiter-Glo), 18 h; max response: active compounds read low; note: % is set by controls: 0 for no effect and ±100 for the full control effect; nearly all actives have a fitted effect of over 50% in size
# Summary of the method: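 Quantitative high-throughput screen: compounds were pinned onto parental HEK293 cells (2,000 per well) after a minimum 5 h settling at 37 C, incubated 18 h at 37 C, and intracellular ATP measured by luciferase luminescence.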
# [7] = qHTS assay for cell viability of the p53RE-bla HCT-116 cell line (AID 743292); details: p53RE-bla HCT-116 viability, ATP luminescence, 16 h; series mostly up to 95 µM; note: % is set by controls: 0 for no effect and ±100 for the full control effect; nearly all actives have a fitted effect of over 55% in size
# Summary of the method: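 CellSensor p53RE-bla HCT-116 cells (4,000/well) pre-incubated 5 h at 37 C, then exposed to compounds in DMSO for 16 h at 37 C. Viability read as ATP content by CellTiter-Glo luminescence after 30 min at room temperature.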
# [8] = qHTS for Activators of Parkin Expression: LOPAC Validation Assay (NLuc Reporter) (AID 720572; note: potency is the fitted concentration of half-maximal effect); details: Parkin promoter NanoLuc reporter cells, luminescence; series mostly up to 46.1 µM
# Summary of the method: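 Cells harboring the Parkin-promoter coincidence reporter were treated for 24 h at seven concentrations. NLuc output was measured sequentially after the FLuc channel and scaled between DMSO and positive control values.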
# [9] = target: Hexokinase-4 (Homo sapiens) + Glucokinase regulatory protein (Homo sapiens) (UniProt P35557+Q14397); assay: qHTS assay for inhibitors of recombinant human GCK-GKRP interaction: Diaphorase-coupled assay (AID 743205); details: G6PDH/diaphorase resorufin fluorescence; series mostly up to 57.5 µM
# Chain of Hexokinase-4 (Homo sapiens) + Glucokinase regulatory protein (Homo sapiens) (P35557 whole entry, looked up): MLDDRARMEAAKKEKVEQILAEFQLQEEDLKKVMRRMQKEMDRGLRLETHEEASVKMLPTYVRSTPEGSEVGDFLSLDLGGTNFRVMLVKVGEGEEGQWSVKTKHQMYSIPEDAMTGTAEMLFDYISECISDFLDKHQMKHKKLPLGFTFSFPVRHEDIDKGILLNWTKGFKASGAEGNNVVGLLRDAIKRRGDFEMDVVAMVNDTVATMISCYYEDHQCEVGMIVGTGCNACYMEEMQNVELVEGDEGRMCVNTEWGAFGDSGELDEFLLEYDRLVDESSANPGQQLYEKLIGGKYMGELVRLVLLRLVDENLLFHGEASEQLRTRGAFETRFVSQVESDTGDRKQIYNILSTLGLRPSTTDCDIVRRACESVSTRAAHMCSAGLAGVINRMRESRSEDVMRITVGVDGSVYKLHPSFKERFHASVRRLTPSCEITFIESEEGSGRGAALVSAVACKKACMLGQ
# Chain of Hexokinase-4 (Homo sapiens) + Glucokinase regulatory protein (Homo sapiens) (Q14397 whole entry, looked up): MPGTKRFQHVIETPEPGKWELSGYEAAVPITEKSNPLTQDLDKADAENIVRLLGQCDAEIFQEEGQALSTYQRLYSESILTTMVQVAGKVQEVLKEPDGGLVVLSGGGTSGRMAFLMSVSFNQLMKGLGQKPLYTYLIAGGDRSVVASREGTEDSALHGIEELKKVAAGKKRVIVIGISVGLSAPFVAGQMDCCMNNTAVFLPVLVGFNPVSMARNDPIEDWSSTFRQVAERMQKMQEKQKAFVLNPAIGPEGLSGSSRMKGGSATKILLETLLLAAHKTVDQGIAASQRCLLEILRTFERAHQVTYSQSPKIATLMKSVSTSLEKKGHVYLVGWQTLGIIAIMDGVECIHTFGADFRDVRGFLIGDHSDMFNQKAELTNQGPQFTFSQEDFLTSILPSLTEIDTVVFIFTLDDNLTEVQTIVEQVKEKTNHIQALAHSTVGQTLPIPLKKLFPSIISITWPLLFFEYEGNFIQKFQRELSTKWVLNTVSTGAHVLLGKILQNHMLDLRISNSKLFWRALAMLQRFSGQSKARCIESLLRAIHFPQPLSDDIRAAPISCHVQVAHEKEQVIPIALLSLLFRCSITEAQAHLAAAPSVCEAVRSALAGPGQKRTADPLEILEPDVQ
# Summary of the method: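 Inhibitors of the GCK–GKRP complex relieve GKRP suppression of GCK, detected through a G6PDH–diaphorase cascade reducing resazurin. Human GST-GCK and FLAG-GKRP are used at 10 nM with 5 mM glucose and 0.4 mM ATP.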
smiles,measurement,setting,value
CC(=O)[C@@]1(O)CC[C@H]2[C@@H]3CCC4=CC(=O)CC[C@]4(C)[C@H]3CC[C@@]21C,Potency,[1],inactive
CCNc1nc(Cl)nc(NCC)n1,max response,[2],-1.73%
same,Potency,[3],inactive
same,max response,[4],2.17%
same,max response,[5],2.85%
same,max response,[6],-8%
same,outcome,[7],inactive
COC(=O)C1=C(C)NC(C)=C(C(=O)OC)C1c1ccccc1[N+](=O)[O-],Potency,[8],23.1 µM (active)
C=CCOC(Cn1ccnc1)c1ccc(Cl)cc1Cl (configuration not stated),max response,[2],-1.42% and 0.577%
same,Potency,[3],inactive
same,max response,[4],-15.2% and -7.32%
same,max response,[6],-18.6% and -17%
same,outcome,[7],inactive
C[C@]12CC[C@H](O)CC1=CC[C@@H]1[C@@H]2CC[C@]2(C)C(=O)CC[C@@H]12,max response,[5],-7.96%
CN1C(=O)CN=C(c2ccccc2)c2cc([N+](=O)[O-])ccc21,max response,[5],4.86%
Cc1nc2ccccc2c(=O)n1-c1ccccc1Cl,max response,[5],1.05%
O=C(Nc1ccc(Cl)cc1)Nc1ccc(Cl)c(C(F)(F)F)c1,Potency,[5],12.6 µM (active)
NC(N)=N/N=C/c1c(Cl)cccc1Cl,Potency,[5],3.55 µM (active)
CCCOC(=O)Cc1ccc(OCC(=O)N(CC)CC)c(OC)c1,max response,[5],-6.3%
C[C@H](N)[C@H](O)c1ccc(O)c(O)c1,max response,[5],-0.0676%
C=CC[C@]1(O)CC[C@H]2[C@@H]3CCC4=CC(=O)CCC4=C3C=C[C@@]21C,max response,[5],1.81%
C[C@]12CC[C@H]3[C@@H](CC=C4C[C@@H](O)CC[C@@]43C)[C@@H]1CC[C@@H]2O,max response,[5],-0.897%
Oc1ccc2[nH]cc(CCCCN3CC=C(c4ccccc4)CC3)c2c1,max response,[5],-6.56%
O=C(O)c1ccccc1Nc1cc(Cl)ccc1C(=O)O,max response,[5],32.7%
Cc1ncc2n1-c1ccc(Cl)cc1C(c1ccccc1F)=NC2,max response,[5],-2.43%
C#C[C@]1(O)C=C[C@H]2[C@@H]3CCC4=CC(=O)CC[C@@H]4[C@H]3CC[C@@]21CC,max response,[5],2.38%
COc1cc(C[C@@H](C)N)c(OC)cc1C,max response,[5],-6.71%
ClC1=C(Cl)C2(Cl)C(CBr)CC1(Cl)C2(Cl)Cl (configuration not stated),max response,[5],-1.6%
C[C@]12CC[C@H]3[C@@H](CCC4=CC(=O)CC[C@@H]43)[C@@H]1CC[C@@H]2O,max response,[5],-13.9% and -1.26%
COP(=S)(OC)Oc1ccc(S(N)(=O)=O)cc1,max response,[5],5.01%
CNC(=O)Oc1ccc2c(c1)[C@]1(C)CCN(C)[C@@H]1N2C,outcome,[9],inactive
same,Potency,[5],11.2 µM (active) and 3.55 µM (active)
CCC1(c2cnc[nH]2)Cc2ccccc2C1,max response,[5],-21.2%
O=C(O)CCCCCCNC1c2ccccc2CCc2ccccc21,max response,[5],-6.01%
CC(C)(C)OC(=O)c1ncn2c1[C@@H]1CCCN1C(=O)c1c(Br)cccc1-2,max response,[5],3.06%
c1ccc2nc(N3CCNCC3)ccc2c1,max response,[5],-4.39%
CCN(CC)CCCN(c1ccccc1)C1Cc2ccccc2C1,Potency,[5],8.91 µM (active)
Cc1ccc(N=CN(C)C=Nc2ccc(C)cc2C)c(C)c1,Potency,[3],inactive
same,max response,[4],-11.3%
same,max response,[5],9.43%
same,max response,[6],-16.1%
same,outcome,[7],inactive
COc1cccc2c1C(=O)c1c(O)c3c(c(O)c1C2=O)C[C@@](O)(C(=O)CO)C[C@@H]3O[C@H]1C[C@H](N)[C@H](O[C@@H]2CCCCO2)[C@H](C)O1,Potency,[5],22.4 µM (active)
NC(=O)OCCCc1ccccc1,max response,[5],-5.39%
C[C@@H]1O[C@@H](O[C@@H]2C=C3CC[C@@H]4[C@H](CC[C@]5(C)[C@@H](c6ccc(=O)oc6)CC[C@]45O)[C@@]3(C)CC2)[C@H](O)[C@H](O)[C@H]1O,max response,[5],11.2%
O=C(Nc1ccc(Cl)cc1)Nc1ccc(Cl)c(Cl)c1,Potency,[5],15.8 µM (active) and 29.6 µM (active)
COc1ccc2[nH]cc(CCN(C(C)C)C(C)C)c2c1,max response,[5],-5.46%
O=C1NC2CCCCN2C12CCN(CCCN1c3ccccc3CCc3ccc(Cl)cc31)CC2 (configuration not stated),Potency,[5],22.4 µM (active)
CCCC[N+]1(C)[C@@H]2CC(OC(=O)[C@H](CO)c3ccccc3)C[C@H]1[C@@H]1O[C@@H]12 (some centres not stated),max response,[5],5.95%
CCC1(CC)C(=O)NC(=O)NC1=O,max response,[5],-6.5%
CC(C)=CCN1CC[C@@]2(C)c3cc(O)ccc3C[C@@H]1[C@@H]2C,max response,[5],-13.8%
CCC(=O)OC1(c2ccccc2)CCN(C)CC1,max response,[5],-1.1%
